One test concerns AAK1.
The term Kd denotes the constant that tells how readily two partners part at equilibrium. Higher therefore signals weaker binding. As to `O=C(Nc1n[nH]c2cc(-c3cccc(F)c3F)ccc12)C1CC1` [SB-733894], the equilibrium dissociation constant (Kd) turned out to be 2100 nM.

Take `Cc1cc(-c2ccc3c(c2)CC[C@@H](N[C@@H](C)c2ccccc2)C3)cnc1N.Cl` [GW412617]: binding was put at a Kd of 3600 nM.

Regarding `CN1C(=O)C(Nc2ccc(Cl)c(C(=O)O)c2)=C(c2ccc(Cl)cc2)C1=O` [SB-404290], the Kd is > 10000 nM.

In the case of `COc1ccc(Nc2nccc(NCCNC(=O)Nc3ccccc3F)n2)cc1` [GSK1379901], the Kd was > 10000 nM.

For the compound `Cc1cccc(-c2nc(C)cc(Nc3ccncc3)n2)n1` [GSK257997], the equilibrium dissociation constant (Kd) is > 10000 nM.

A further test concerns ABL1-nonphosphorylated.
Consider `CC(=O)Nc1nc2cnc(Nc3cc(NC(=O)c4cccc(CCC#N)c4)ccc3C)nc2s1`, for which the dissociation constant (Kd) was > 10000 nM.

`O=C(Nc1ccccc1)Nc1cccc(Oc2ccc3nccn3n2)c1` gave a Kd of 140 nM.

Consider `Cc1cccc(-c2nc(-c3ccc(S(C)(=O)=O)cc3)sc2-c2ccnc(NCCc3ccccc3)c2)c1`, for which the Kd amounted to 330 nM.

`COc1ccc(Nc2nccc(-c3cccc(NC(=O)c4cc5cc(F)ccc5[nH]4)c3)n2)cc1` [GSK1229782] gave a dissociation constant Kd of 100 nM.

`Cc1ccccc1-n1cnc2c(N)ncnc21` [SKF-97510]: the Kd is > 10000 nM.

A further test concerns ACVR1B.
`Cc1cccc(-c2cc(Nc3ccncc3)c3ccccc3n2)n1` [GSK223675] returned an equilibrium dissociation constant (Kd) of 31 nM. That is a double-digit nanomolar value.

`Cl.c1ccc(-c2n[nH]cc2-c2ccnc(-c3ccc(CN4CCOCC4)cc3)c2)nc1` [GW776245] gave a dissociation constant (Kd) of 180 nM.

Compound `COc1ccc2nc(-c3cccc(C)n3)nc(Nc3ccncc3)c2c1` [GSK204919] had a dissociation constant (Kd) of 150 nM.

In turn, `Cc1cccc(-c2nc(Nc3ccncc3)c3ccccc3n2)n1` [GW855857] gave a Kd of 3.3 nM.

For `Cc1ccc(NC(=O)Nc2cccc(C(F)(F)F)c2)cc1` [GSK955403], the Kd is > 10000 nM.

`Cc1cccc(-c2nc(Nc3ccc4[nH]ncc4c3)c3ccccc3n2)n1` [GW857175]: the affinity, expressed as Kd, was 54 nM.

Turning to `Cc1csc(-c2nc(Nc3ccncc3)c3ccccc3n2)n1` [GW869640], the dissociation constant Kd was 39 nM. The Kd values of the last two compounds are within 1.5-fold of each other.

As to `Cc1cccc(-c2nc(Nc3cccc(C(N)=O)c3)c3ccccc3n2)n1` [GW876019], the affinity, expressed as Kd, was 1600 nM.

A further test concerns ACVR2B.
Take `Fc1cc(Cl)ccc1Nc1ccnc2cc(I)ccc12` [GW551191]: the affinity, expressed as Kd, was 110 nM.

For `Cc1c(O)cccc1Nc1ccnc2ccc(C(F)(F)F)cc12.Cl` [GW466413], the Kd was found to be 240 nM. Compared with the last compound, the Kd is about 2.2-fold higher.

In the case of `Fc1cccc(COc2nnc(-c3ccc4c(c3)CCO4)o2)c1`, the Kd was > 10000 nM.

The values are drawn from article PMC5540273 (PLoS ONE, 2017).
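Further: kd values determined as follow-up on hits from a single-replicate KINOMEscan panel screen.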
